# High-throughput results as filed in PubChem BioAssay.
# FAS TE block = FAS thioesterase (human) inhibition. P49327. recombinant FAS-TE, OMFH fluorogenic substrate, fluorescence endpoint. inhibition, % at 15 µM. actives 0.67% (n = 360,000);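 active means compounds whose normalised, plate-corrected inhibition of enzyme fluorescence in the single-dose primary screen is 50% or more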;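 further: 0% = DMSO with enzyme and 100% = substrate without enzyme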
# Cardio protect = modulators protecting cardiomyocytes from myocardial damage; H9c2 cardiomyocytes, H2O2 injury protection, ATPLite, 2 h; protection from H2O2 cell death, % at 20 µM; actives 0.63% (n = 360,000);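 active means compounds giving at least 50% protection of heart cells from peroxide-induced death in the single-dose screen, raw or plate-pattern-corrected value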;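 further: 0% = DMSO wells with peroxide and 100% = DMSO wells without peroxide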
# PLCg1 inh = blocks human PLC-gamma1 enzyme activity; P19174; purified PLC-gamma1, fluorogenic substrate, fluorescence; inhibition, % at 12.2 µM; actives 0.84% (n = 370,000); AID 720700; in the data active means inhibition above about 9.5%
# PLC-beta3 inh = blocks human PLC-beta3 enzyme activity | inhibition, % at 12.2 µM | Purified PLC-beta3, fluorogenic substrate, fluorescence | Q01970 | actives 0.18% (n = 370,000); in the data active means inhibition above about 11%;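 further: 0% = median of compound wells on plate and 100% = full blocker control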
# FAS-TE conf = FAS thioesterase (human) inhibition, confirmation; shares compounds with FAS TE block; recombinant FAS-TE, OMFH fluorogenic substrate, fluorescence; inhibition, % at 15 µM; actives 45% (n = 2,300); AID 624325;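 active means compounds inhibiting the enzyme by at least 50% at 15 µM in any one of the replicates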;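 further: 0% = enzyme with DMSO only and 100% = wells lacking enzyme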
# * = called active by the depositor; . = no result shown. In the library only some 2.2% were active in any assay of this set; here they are far more common.
SMILES,FAS TE block,Cardio protect,PLCg1 inh,PLC-beta3 inh,FAS-TE conf
O=C(NCCN1CCN(c2ccccc2)CC1)c1cccn2c(=O)c3ccccc3nc12,19.7,18.7,-93.7,-95.5,.
CN(C)c1ccc(NC(=S)OC2CCC23CCC(c2ccccc2)CC3)cc1 (stereo unspecified),.,.,2.5,4.5,.
COc1ccc(C2CC(=O)C(c3ccccc3C)=CN2Cc2ccccc2)cc1 (stereo unspecified),.,.,-20.2,-32.1,.
COC(=O)c1c(NC(=O)Cn2cc([N+](=O)[O-])cn2)sc2c1CCC2,51.3*,-15.5,2.4,5.8,11.9
Cc1cc(C)c(NC(=O)COC(=O)c2cc([N+](=O)[O-])ccc2N2CCOCC2)c(C)c1,65.4*,3.0,1.7,-5.9,53.8*
O=C(O)Cc1ccc(NC(=O)c2ccc(NC(=O)C3CC3)cc2)cc1,-2.4,-0.6,-2.0,0.1,.
Cc1ccc(S(=O)(=O)N2C[C@H]3[C@H]4C(=O)N(c5ccccc5)C(=O)[C@H]4CC(=O)[C@H]3[C@@H]2c2cccc3ccccc23)cc1,83.6*,0.1,5.6,-3.0,45.5*
COc1ccc(Cl)cc1NC(=O)CN(C)C(=O)c1sc2ccccc2c1Cl,51.4*,-11.3,6.9,-2.1,34.8
COc1ccc(C(=O)Nc2cccc(C)n2)cc1S(=O)(=O)N1CCCc2ccccc21,28.8,3.0,-1.0,-0.2,.
CCCn1c(=S)[nH]c2cc(C(=O)N3CCN(c4ccc(F)cc4)CC3)ccc2c1=O,54.8*,4.0,0.9,1.2,25.7
CC[C@H](CCC(=O)N(c1ccccc1)c1ccccc1)c1ccc(C)cc1,.,.,-1.4,-2.4,.
Cc1ccccc1N=Nc1ccc(O)c2ncccc12,7.0,37.8,3.6,0.9,.
C[C@@]12C(=O)N(c3ccc(Br)cc3)C(=O)N1[C@@H]1c3ccccc3OC[C@@H]1[C@H]2c1ccccc1,60.8*,12.6,2.0,4.4,24.3
CC(C)(C)N(Cc1ccccc1)C(=O)COC(=O)c1cccc([N+](=O)[O-])c1,77.4*,-1.3,-0.3,-5.1,41.5*
CC1(C(=O)N2CCC(Oc3cccnc3)CC2)CC1,.,.,5.0,3.0,.
Cc1occc1C(=O)N/N=C/C1=C(N2CCOCC2)C(=C\c2ccc(Cl)cc2)/CC1,1.1,-8.0,-13.1,-13.0,.
COc1ccccc1-n1c(=O)c(C#N)c(-c2ccc([N+](=O)[O-])cc2)c2cc(C(=O)c3ccccc3O)cnc21,88.6*,-5.8,8.2,4.0,13.8
O=C(NCCc1cccc(Cl)c1)c1ccc(Cl)c([N+](=O)[O-])c1,71.9*,-1.7,5.0,1.2,50.3*
O=C1NC(Cc2ccccc2)c2nc3cc(F)ccc3c(=O)n2-c2cc3ccccc3cc21 (stereo unspecified),91.5*,10.3,-1.8,-5.3,34.5
Cc1ccc(S(=O)(=O)N(C(=O)c2ccncc2)c2ccc(OC(=O)c3ccncc3)c3ccccc23)cc1,56.9*,-28.9,-1.4,-3.1,5.0
CC(C)c1ccc2[nH]c(O)c(N=NC(=O)c3cccc(S(=O)(=O)N4CCCCC4)c3)c2c1,58.2*,3.5,3.3,4.3,32.0
O=c1[nH]c(CN2CCN(S(=O)(=O)c3cccs3)CC2)nc2c(Br)cc(Br)cc12,55.1*,7.0,-0.1,-5.4,38.2*
O=C1NC(Cc2ccccc2)c2nc3cc(F)c(F)cc3c(=O)n2-c2cc3ccccc3cc21 (stereo unspecified),85.5*,-5.1,-2.7,-4.4,14.1
CCOC(=O)Cc1csc(NC(=S)NC(=O)CC(C)C)n1,-2.9,-2.5,1.3,2.4,.
COc1cc(OC)cc(C(=O)NCC(C)NC(=O)c2cc(OC)cc(OC)c2)c1 (stereo unspecified),0.9,-0.3,-5.4,-9.4,.
SMILES,FAS TE block,Cardio protect,PLCg1 inh,PLC-beta3 inh,FAS-TE conf
Cc1c(C(=O)N2CCN(c3ccc([N+](=O)[O-])cc3)CC2)oc2ccccc12,31.1,1.4,0.8,-3.3,.
Cc1ccn2c(=O)nc(SCC(=O)N3N=C(c4cccs4)CC3c3ccc(F)cc3)nc2c1 (stereo unspecified),54.3*,0.0,-9.2,-18.2,46.4*
O=C(Nc1ccc(F)cc1)C(c1cc2ccccc2o1)N1CCN(c2ccncc2)CC1 (stereo unspecified),.,.,0.2,1.3,.
Cc1cc(NC(=O)COC(=O)c2cc([N+](=O)[O-])ccc2N2CCOCC2)ccc1Br,78.7*,3.5,8.8,5.6,80.1*
O=C(NCCc1ccccc1)C(c1cccs1)N(C(=O)CCl)c1ccc(Cl)cc1 (stereo unspecified),55.7*,-25.8,1.7,4.8,54.3*
CCN1C(=O)CC(NNC(=O)c2ccccc2)C1=O (stereo unspecified),-7.4,-2.9,1.2,-1.6,.
COC(=O)C1=C(C)N(C)C(=NCC2CC2)NC1CCc1ccccc1 (stereo unspecified),.,.,3.2,3.8,.
CNC(=S)NNC(=O)c1sccc1OCc1ccc(Cl)cc1Cl,-3.1,0.3,-1.9,-0.3,.
Cn1c(=O)[nH]c(=O)c2c1nc(N1CCOCC1)n2CCN1CCOCC1,-5.8,1.1,2.3,0.6,.
COc1cc2nc3n(c(=O)c2cc1OC)-c1cc2ccccc2cc1C(=O)NC3Cc1ccccc1 (stereo unspecified),52.7*,-11.9,0.8,-2.6,19.6
COc1cccc(-c2c(C(=O)O)cc(O)c3ccc(OC)cc23)c1,-4.5,0.6,-46.4,-58.8,.
Cc1ccc(C(=O)CN(CCC(=O)O)S(=O)(=O)c2ccc([N+](=O)[O-])cc2)cc1,62.4*,-1.4,3.0,-0.9,78.6*
O=C(C[C@H]1CC[C@@H]2[C@H](COC[C@@H](O)CN2C(=O)C2CC2)O1)NCc1ccccc1Cl,.,.,-0.9,0.0,.
C[C@H](NC(=O)c1nc[nH]c1C(=O)N[C@@H](CCCCNC(=O)OC(C)(C)C)C(=O)OC(C)(C)C)C(=O)OC(C)(C)C,73.3*,13.2,0.7,-3.6,62.1*
CC(C)COc1ccc(-c2nn(-c3ccccc3)cc2/C=C2/SC(=S)N(CC(=O)O)C2=O)cc1,78.5*,-1.5,-17.9,-25.1,10.3
CCCCCCCCN1CCS(=O)(=O)N(Cc2ccc(F)cc2)C(C(=O)OC)C1 (stereo unspecified),.,.,1.0,-0.1,.
CC12CCC(=O)N1C(C(=O)N1CCN(c3ccc([N+](=O)[O-])cc3)CC1)CS2 (stereo unspecified),-2.8,14.1,1.2,-7.7,.
CN(CC(=O)Nc1ccccc1C(F)(F)F)C(=O)CCc1nc2ccccc2c(=O)[nH]1,-8.7,21.2,-10.6,-15.1,.
CN1CCN(c2ccc(NC(=O)COc3ccccc3[N+](=O)[O-])cc2)CC1,-4.6,22.2,5.9,3.7,.
CC1CCc2c(C(=O)Oc3cccc(-n4cnnn4)c3)csc2C1 (stereo unspecified),84.9*,-16.9,-1.5,-5.7,56.3*
Cn1c(=O)c2c(nc(SCC(=O)NCc3ccc4c(c3)OCO4)n2Cc2ccccc2)n(C)c1=O,-3.5,3.4,3.5,4.2,.
